GIRK2 activator: Activators of human GIRK2-containing channels. 34,000 tested, under 10 active. HEK293 GIRK2/NPY4 cells, thallium flux fluorescence. activation (% efficacy), % for hits at 37.5 µM. AID 1259324;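 active = primary screen hit, no activity in plain HEK293 cells, and in GIRK2-only cells above 5% efficacy rising with concentration; inactive = the rest, including fluorescent compounds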;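 also: efficacy is normalized control-subtracted fluorescence 15 s after thallium addition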
Target sequence (P48051 whole entry, looked up): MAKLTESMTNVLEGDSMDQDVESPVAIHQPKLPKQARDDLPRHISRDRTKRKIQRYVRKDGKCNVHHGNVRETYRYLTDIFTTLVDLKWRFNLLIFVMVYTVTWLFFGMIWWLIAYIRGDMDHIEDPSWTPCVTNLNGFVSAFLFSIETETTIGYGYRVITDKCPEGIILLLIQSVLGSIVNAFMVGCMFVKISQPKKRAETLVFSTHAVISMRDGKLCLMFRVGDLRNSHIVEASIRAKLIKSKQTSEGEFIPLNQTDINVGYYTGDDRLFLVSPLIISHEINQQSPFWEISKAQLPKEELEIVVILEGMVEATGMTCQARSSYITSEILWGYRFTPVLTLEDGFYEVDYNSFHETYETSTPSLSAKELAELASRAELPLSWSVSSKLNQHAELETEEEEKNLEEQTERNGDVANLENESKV
AMPAR-TARP mod: GluA2-stargazin AMPA receptor complex modulation; calls only at 30 µM; 40,000 compounds, 3.5% hits; HEK293 GluA2+stargazin, membrane potential dye (FDSS), glutamate EC50; hits were called plate by plate, in both directions;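 active = any of four per-well response measures lying three or more SD from its plate-wide compound average, in either direction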
Of the large screens only hits and unclear results are named; the others gave an inactive call. The entries come from a sample that favours hits as a whole.

O=C(/C=C/c1ccccc1Cl)Nc1ccc2c(c1)C(=O)N1CCCCC1CCO2 (stereo not drawn)	none
COc1cccc(C(=O)Nc2nnc(-c3cc(C)nn3C)o2)c1OC	none (no result: AMPAR-TARP mod)
CCCCCNC(=O)CCCOc1ccc(C)cc1C	AMPAR-TARP mod active
O=S(=O)(Nc1cccc(C(F)(F)F)c1)c1c(Cl)cccc1Cl	AMPAR-TARP mod active
COc1cc(/C=C/c2ccc3cccc(O)c3n2)ccc1OCc1ccccc1	none (no result: GIRK2 activator)
Cc1cc(N2CCCC2)nc(N2CCN(C(=O)c3ccccc3)CC2)n1	AMPAR-TARP mod active (no result: GIRK2 activator)
COC(=O)C1=C(CS(=O)(=O)c2ccc(OC)c(OC)c2)NC(=O)NC1c1cccc(Cl)c1 (stereo not drawn)	none (no result: GIRK2 activator)
Cc1ccc(S(=O)(=O)NCCC(=O)N/N=C\c2ccco2)cc1	none (no result: AMPAR-TARP mod)
Cc1cc(C)n(-c2cc(C(C)C)nc3c(-c4ccccc4)c(C)nn23)n1	AMPAR-TARP mod active
Cc1cc(C)n(CCNC(=O)Cn2c3c(c4ccccc42)CCC3)n1	none
CCOC(=O)N1CCC(NC(=O)C(=O)Nc2ccccc2OC)CC1	none
COc1cccc(OCCOCC(O)CN2CCN(c3ccccc3F)CC2)c1 (stereo not drawn)	AMPAR-TARP mod active (no result: GIRK2 activator)
COc1ccc(OC)c(-c2ccc(=O)n(CC(=O)N3CCCCC3)n2)c1	none
CC1CN(C)CCN1CC1CCN(C(=O)c2ccc(F)cc2F)CC1 (stereo not drawn)	none
Cc1ccccc1-c1cn(CC(=O)NC2CCCCC2)nc1N1CCOCC1	none (no result: AMPAR-TARP mod)
C#CCn1c(C2CC(=O)N(C(C)(C)C)C2)nc2ccccc21 (stereo not drawn)	none (no result: GIRK2 activator)
CCc1ccccc1NC(=O)C(=O)NCCc1ccc(Cl)cc1	none
Cc1cc(NC(=O)Cc2ccc(S(C)(=O)=O)cc2)n(C)n1	none (no result: AMPAR-TARP mod)
Cn1c(O)c(N=Nc2nc3c(c(=O)n(Cc4ccccc4)c(=O)n3C)n2C)c(=O)n(C)c1=O	AMPAR-TARP mod active (no result: GIRK2 activator)
N#Cc1ccc(Cl)cc1NC(=O)C(=O)NCCC(O)c1ccco1 (stereo not drawn)	none
COc1cc(/C=C2\SC(=S)N(c3cccc(C)c3C)C2=O)ccc1O	AMPAR-TARP mod active (no result: GIRK2 activator)
CCOc1ccccc1C(=O)NCC1CCN(c2ncccn2)CC1	AMPAR-TARP mod active
O=C(Nc1ccccc1Cl)C1COCC(=O)N1Cc1ccccc1 (stereo not drawn)	none
CC(C)Cc1cnc2c(c1SCC(=O)NC1CCCC1)c(=O)n(C)c(=O)n2C	AMPAR-TARP mod active (no result: GIRK2 activator)
Cc1ccc(S(=O)(=O)N2CCN(c3ncnc4c3nnn4C)CC2)c(C)c1	none
Cc1ccc(S(=O)(=O)Nc2nc(CCC(=O)Nc3cccc(Cl)c3)cs2)cc1	AMPAR-TARP mod active
CNC(=O)c1nsc(C(=O)NCc2ccc(OC)c(OC)c2)c1N	AMPAR-TARP mod active
O=C(Nc1ccc(Nc2ccccc2)cc1)c1ccoc1	AMPAR-TARP mod active
COc1ccc(C(=O)Nc2nnc(-c3ccccc3OC)o2)cc1	none (no result: GIRK2 activator)
Cc1ccc(Cl)cc1N1CCN(C(=O)C2CC(=O)c3ccccc32)CC1 (stereo not drawn)	AMPAR-TARP mod active
N#Cc1ccc(Cl)cc1NC(=O)C(=O)NCC1CCN(C(=O)Oc2ccccc2)CC1	none
COc1ccc(-c2ccc(N3CCC(C(=O)NCCc4c[nH]c5ccccc45)CC3)nn2)cc1	AMPAR-TARP mod active
O=C(Nc1ccc(OC(F)(F)F)cc1)c1ccc(S(=O)(=O)NC2CC2)o1	none
CCN(CC)C(=O)Oc1ccc2c(=O)c(-c3ccc(OC)c(OC)c3)c(C)oc2c1	AMPAR-TARP mod active
CCOc1ccc(NC(=O)C23CC4CCC(CC(C4)C2)C3)cc1	AMPAR-TARP mod active (no result: GIRK2 activator)
CCCNC(=O)Cn1cc(OC)c(=O)cc1CSc1nc(C)cc(C)n1	AMPAR-TARP mod active
Cc1cc(N(C)C)nc(NCCNC(=O)Nc2ccc(F)c(Cl)c2)n1	none
COc1ccc(OC)c(N2CCCn3c2nc2c3c(=O)n(CC(C)C)c(=O)n2C)c1	none (no result: GIRK2 activator)
Cn1nc(NC(=O)c2cc(-c3ccccc3)on2)c2c1NC(=O)CC2c1cccs1 (stereo not drawn)	none
CN1CCOc2ccc(NC(=O)c3ccno3)cc2C1=O	none
CCN(CC)CCNC(=O)C(=O)Nc1ccc([N+](=O)[O-])cc1	none (no result: GIRK2 activator)
COc1cc(OC)cc(C(=O)Nc2ccc(-n3c(C)nc4ncccc4c3=O)cc2)c1	none (no result: GIRK2 activator)
COc1ccc(Cl)cc1C(=O)Nc1nnc(-c2ccnn2C(C)C)o1	AMPAR-TARP mod active
Cc1noc(CNC(=O)C2CN(c3nc4ccccc4s3)C2)n1	none
COCCNC(=O)C(=O)NCc1ccco1	none
CS(=O)(=O)N1CCC(C(=O)Nc2nnc(C3CCCCC3)o2)CC1	none (no result: AMPAR-TARP mod)
O=C(Nc1cccc(C(F)(F)F)c1)c1ccc(S(=O)(=O)N2CCCC2)o1	none
CCn1nnc2c(SCC(=O)N3CCOCC3)ncnc21	none
COc1ccc(C)c2sc(N(CCN3CCOCC3)C(=O)c3ccc(C)cc3)nc12	none (no result: GIRK2 activator)
COC(=O)N1CCC(CNC(=O)C(=O)Nc2ccc(F)c(Cl)c2)CC1	none
C=CC(C)(C)OCC(O)CN1CCOCC1 (stereo not drawn)	none (no result: GIRK2 activator)
Cc1ccc(-n2ccnc2N2CCN(C(=O)c3ccc4ccccc4c3)CC2)cc1	none
O=C(Cc1ccc(NS(=O)(=O)c2ccc3c(c2)OCCO3)cc1)N1CCOCC1	none
Cc1cccc(OCC(=O)Nc2ccc3c(c2)N(CCC(C)C)C(=O)C(C)(C)CO3)c1	none (no result: GIRK2 activator)
CC1Cc2cc(-c3cc(CC(=O)NC4CCCC4)no3)ccc2O1 (stereo not drawn)	AMPAR-TARP mod active
Cc1ccc2nc3c(cc(C(=O)NCC(=O)OC(C)C)n3Cc3ccccc3)c(=O)n2c1	none
Cc1ccc(S(=O)(=O)N2CCCCC2CC(=O)NCc2ccccn2)cc1 (stereo not drawn)	none
Cc1nnsc1C(=O)N1CCC(CNC(=O)c2c(-c3ccccc3Cl)noc2C)CC1	none
CCc1ccc(OCC(=O)NCCC2=CCCCC2)cc1	AMPAR-TARP mod active
O=C(/C=C/c1ccccc1)NCC1CCN(Cc2ccsc2)CC1	AMPAR-TARP mod active
COC(=O)Cc1c(C)c2ccc(OCC(=O)c3ccc(-c4ccccc4)cc3)cc2oc1=O	none (no result: GIRK2 activator)
N#Cc1ccccc1NC(=O)CCCS(=O)(=O)c1ccccc1	none
CCOC(=O)Cn1c(=O)c2c(nc3n(-c4cccc(C)c4)c(C)cn23)n(C)c1=O	none (no result: GIRK2 activator)
Cn1nc(CNC(=O)c2ccccc2C(=O)c2ccccc2)c2ccccc2c1=O	none
Cc1ccc(C)c(C(=O)NCC2CCN(C(=O)c3cc4ccccc4o3)CC2)c1	none
Cc1ccc(CN2C(=O)NC3(CCN(C(=O)Nc4ccc(Cl)cc4)CC3)C2=O)cc1	none (no result: AMPAR-TARP mod)
COc1ccc(CCNC(=O)c2nn(-c3ccc(F)cc3)cc2OC)cc1	none
COc1ncccc1C(=O)Nc1ccc2cn[nH]c2c1	none
Cc1ccc(-c2ccc(OCCNS(=O)(=O)c3ccc(Cl)s3)nn2)cc1	none
COCc1c(C(=O)NC2CCCC2)nnn1-c1ccc(C)cc1	AMPAR-TARP mod active
O=C(CSc1ccc(NC(=O)c2ccco2)nn1)NCc1ccccc1Cl	AMPAR-TARP mod active
CC(NCC(O)Cn1cc(/C=N\O)c2ccccc21)C(=O)O (stereo not drawn)	none (no result: AMPAR-TARP mod)
COc1cc(/C=C2/SC(=S)N(c3ccc(C)c(C)c3)C2=O)ccc1O	none (no result: GIRK2 activator)

Screening results deposited in PubChem BioAssay by several laboratories.
